Source: PubChem
This is a sample that favours compounds with a hit; in the whole collection about 0.47% have one here.
AT treatment = potential ataxia-telangiectasia treatments restoring KAP-1 phosphorylation. Potency, µM (highest dose often 57.5 µM), usual class: activators. AID 485349. F2112 A-T fibroblasts, KAP-1 phosphorylation AlphaLISA; neocarzinostatin DNA damage 30 min before lysis. 320,000 compounds, 0.19% hits; note: nearly all actives have a fitted effect of over 45% in size
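hTERT-immortalized A-T patient fibroblasts (F2112), 500 cells/well in OPTI-MEM, 1% FBS, got compounds for 60 min, then NCS for 30 min at 37C. Lysates were then assayed for phospho-KAP-1 by AlphaLISA (anti-pKAP1 donor, anti-KAP1 acceptor beads), 6 hr at 25C.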
Anesthetic bind = candidate novel general anesthetic via apoferritin binding. P02791. apoferritin/1-aminoanthracene competitive binding, fluorescence. Potency, µM (series often up to 77.5 µM), usual class: inhibitors. 350,000 compounds, 0.074% hits. AID 485281; note: nearly all actives have a fitted effect of over 20% in size
Target sequence (P02791 2-175 limits assumed): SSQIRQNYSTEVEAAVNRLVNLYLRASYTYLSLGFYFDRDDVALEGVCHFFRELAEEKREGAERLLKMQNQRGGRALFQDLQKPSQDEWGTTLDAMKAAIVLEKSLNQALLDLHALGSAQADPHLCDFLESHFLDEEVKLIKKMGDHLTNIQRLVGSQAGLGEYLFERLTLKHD
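Read-out: endpoint 1-AMA fluorescence, excitation 380 nm and emission 535 nm, after compounds sit 10 min at room temperature with 10 uM horse-spleen apoferritin in 50% saturated 1-AMA/PBS. Values come from four-parameter Hill fits.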
CCT modulator = modulators of cytosolic chaperonin (CCT/TRiC) activity | purified chaperonin ATPase assay, HTRF ADP detection, 30 min | AID 651819 | activity change, % (no concentration beside the values), hits read low | 360,000 compounds, 0.3% hits; in the data active = activity change below about -30%
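TRiC (40 or 20 nM final, by batch activity) in 30 mM Tris pH 7.4, 100 mM KCl, 5 mM MgCl2, 1 mM DTT was treated with compound at 76 uM single dose, then 10 uM ATP, 30 min at 37 °C. ADP was read by HTRF Transcreener.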
MmCpn inh = M. maripaludis TRiC chaperonin inhibition; purified Mm-Cpn ATPase, ADP Transcreener TR-FRET; Potency, µM (highest dose often 76.9 µM), hits mostly inhibitors; 330,000 compounds, 0.031% hits; note: nearly all actives have a fitted effect of over 80% in size
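Compound-treated chaperonin, 25 nM final, turns over 10 uM ATP at 37°C for 30 min following a 10 min preincubation; ADP generated competes with ADP-d2 for Eu-cryptate antibody, lowering FRET.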
Each line names hits and unclear results; the compound was inactive in the other large screens. Unless noted, calls come from the whole dose curve; as a rule, active = well fitted curve in the direction sought with a large enough effect; inconclusive = small, poorly fitted or top-dose-only effect, or another doubt; inactive = no such curve, though single readings can be large; an effect the other way counts as inactive or inconclusive.

CN(C)c1ccc(NC(=O)CCSc2nc(-c3ccco3)cc(C(F)(F)F)n2)cc1	none (no result: AT treatment, CCT modulator, MmCpn inh)
c1ccc2[nH]c(NC3=NCCC3)nc2c1	CCT modulator -98
COc1cccc2ccc(CC(O)(c3ccccc3)c3ccccc3)nc12	CCT modulator -52 (no result: AT treatment, Anesthetic bind, MmCpn inh)
Cn1nnnc1SCCNCc1ccc(OCc2ccc(Cl)cc2)cc1	Anesthetic bind 28µM (no result: AT treatment, CCT modulator, MmCpn inh)
Cc1ccc(C(C#N)c2ccc3c(C(F)(F)F)cc(C(F)(F)F)nc3n2)cc1 (stereo unspecified)	Anesthetic bind inconclusive, CCT modulator -45
O=C(Nc1ccc2nc(SCCOc3ccccc3)sc2c1)c1cccs1	none (no result: AT treatment, CCT modulator, MmCpn inh)
Cc1nn(C(C)C(=O)NCc2cccc(F)c2)c(=O)c2c1sc1ccccc12 (stereo unspecified)	none (no result: AT treatment, CCT modulator, MmCpn inh)
O=C(Nc1nccs1)c1ccc(S(=O)(=O)NCC2CCCCC2)cc1	Anesthetic bind 14µM
O=C(Cc1ccc(F)cc1)NC1CC(=O)N(c2ccccc2)C1 (stereo unspecified)	none (no result: AT treatment, CCT modulator, MmCpn inh)
O=C(NCc1ccc2c(c1)OCO2)c1ccc(N2C(=O)C3CCCCC3C2=O)cc1 (stereo unspecified)	Anesthetic bind 8.9µM
Cc1cccc(NC(=O)C(=O)NCC(c2cccnc2)N2CCN(Cc3ccccc3)CC2)c1 (stereo unspecified)	none (no result: AT treatment, CCT modulator, MmCpn inh)
CC/C(=N\NC(=O)CSCc1ccc(Cl)cc1)c1ccc2c(c1)OCCO2	Anesthetic bind 18µM
CC(C)CN(CC(C)C)C(=O)c1cc2c(=O)n3ccccc3nc2s1	AT treatment 13µM
c1ccc2[nH]c(NN=C3CCCCCC3)nc2c1	none
O=C(CCc1ccccc1)NCCCN1CCOCC1	CCT modulator -31
NS(=O)(=O)c1ccc(CCNC(=O)c2cc(-c3ccccn3)nc3ccc(Br)cc23)cc1	CCT modulator -32, MmCpn inh inconclusive
CCC[n+]1c2ccccc2cc2ccccc21	AT treatment 40µM
O=C(CN1C(=O)CC(c2ccccc2)Sc2ccccc21)Nc1cccc(Cl)c1 (stereo unspecified)	none (no result: AT treatment, CCT modulator, MmCpn inh)
O=C(Cc1ccc(Cl)cc1)N1CCN(c2ccccc2)CC1	AT treatment 22µM
CCOC(=O)Cc1ccc(NC(=O)N(Cc2ccc(CC)cc2)Cc2cn[nH]c2-c2ccc(OC)cc2)cc1	none (no result: AT treatment, CCT modulator, MmCpn inh)
NC(=O)CSc1nnc(NC(=O)c2ccc(S(=O)(=O)N3CCOCC3)cc2)s1	CCT modulator -58
O=C(NCc1ccc(F)cc1)c1cc(-c2ccc(Cl)cc2)n[nH]1	none (no result: AT treatment, CCT modulator, MmCpn inh)
COc1ccc([N+](=O)[O-])cc1NC(=O)CCCOc1ccccc1	none
O=S(=O)(Nc1ccccn1)c1ccc(Cl)cc1	none
COc1ccc(-c2cc(C(F)(F)F)n3nc(C(=O)O)c(Cl)c3n2)cc1OC	none (no result: AT treatment, CCT modulator, MmCpn inh)
Cc1cccc(C)c1NC(=O)Cn1nnc(-c2ccc(N3CCOCC3)cc2)n1	none
CC(=O)OC[C@@H]1O[C@H](CCO/N=C(\C)CCC(=O)OC[C@@H]2O[C@H](C#Cc3ccccc3)C=C[C@@H]2Oc2ccc(C)cc2)C=C[C@@H]1OC(C)=O	none (no result: AT treatment, CCT modulator, MmCpn inh)
Cc1ccc(-c2nc3ncccn3c2Nc2ccccc2C)o1	none
CSc1nnc(NC(=O)c2ccc(S(=O)(=O)N3CCOCC3)cc2)s1	none
COc1ccc(/C=N/Nc2nc(=O)[nH]nc2C)cc1OC	AT treatment 7.1µM
CCS(=O)(=O)N1CCC(C(=O)Nc2cccc(F)c2)CC1	CCT modulator -54
Cc1ccc(NC(=O)Cn2c(=O)oc3cc(S(=O)(=O)NCc4ccccc4)ccc32)cc1	none (no result: AT treatment, CCT modulator, MmCpn inh)
CCOc1ccc(CNC(=O)Cn2cc3c(n2)-c2c(oc(C(=O)N4CCOCC4)c2C)CC3)cc1	none (no result: AT treatment, CCT modulator, MmCpn inh)
Cc1ccc(S(=O)(=O)c2ccc(Cl)cc2)cc1S(N)(=O)=O	CCT modulator -71
O=C(COc1cccc(Cl)c1)Nc1nc(-c2ccc(S(=O)(=O)N3CCOCC3)cc2)cs1	MmCpn inh 40µM (no result: AT treatment)
COc1ccc(-c2ccc(-c3noc(C(C)C)n3)c(OC)n2)cc1	AT treatment 14µM
COc1ccc(C(CNC(=O)c2cccc(S(=O)(=O)Nc3ccccc3OC)c2)N2CCCCC2)cc1 (stereo unspecified)	none (no result: AT treatment, Anesthetic bind, MmCpn inh)
CCc1ccc(-c2cc(C)no2)cc1S(=O)(=O)N1CC(=O)Nc2ccccc21	none
O=C(Cc1ccc(Cl)cc1)N1CCN(c2ccc(F)cc2)CC1	none
CCOC(=O)C1CCCN(c2nc3ccccc3nc2C(C#N)C(=O)OCC)C1 (stereo unspecified)	none
C[C@H](NC(=O)OC(C)(C)C)C(=O)NCC1CCC(C(=O)N[C@@H](Cc2ccccc2)C(=O)O)CC1 (stereo partly specified)	AT treatment 3.5µM
COc1ccccc1NC(=O)Nc1nc(C(N)Cc2ccccc2)cs1 (stereo unspecified)	CCT modulator -30 (no result: AT treatment, Anesthetic bind, MmCpn inh)
O=S(=O)(Nc1ccccn1)c1ccc(-n2cccn2)cc1	CCT modulator -82
COc1ccc(C2C3=C(NCCN=C3c3ccccc3)C(=O)N2c2ccccc2)c(OC)c1 (stereo unspecified)	CCT modulator -60
COc1ccc(OC)c(NC2=C(c3ccccc3)C(=O)c3ccccc32)c1	none (no result: AT treatment, CCT modulator, MmCpn inh)
CCCn1nc(NC(=O)c2ccco2)c2cc3ccc(C)cc3nc21	none
COc1ccc(C2C(=O)N(C3CCC(C)CC3)CC(=O)N2CCC2=CCCCC2)cc1OC (stereo unspecified)	none (no result: AT treatment, CCT modulator, MmCpn inh)
COc1ccc(C2CC(=O)C(CS(=O)(=O)c3ccccc3)C(=O)C2)cc1 (stereo unspecified)	Anesthetic bind 32µM
c1ccc(-c2sc3ccccc3c2-c2ccc(OCCN3CCOCC3)cc2)cc1	none (no result: Anesthetic bind)
CCn1c(CNC(=O)C2CCCCC2)cc2ccccc21	CCT modulator -52
CC(NC(=O)Nc1ccc(O)cc1)(C(F)(F)F)C(F)(F)F	none
COc1ccc(NC(=O)NC(C)(C(F)(F)F)C(F)(F)F)cc1	CCT modulator -79
O=S(=O)(Nc1ccc(-c2nc3cccnc3s2)cc1)c1ccccc1F	AT treatment 16µM
O=C(Nc1nccs1)c1ccc(S(=O)(=O)NCc2cccs2)cc1	none
OC(COc1ccc2ccccc2c1Cl)CN1CCOCC1 (stereo unspecified)	CCT modulator -32, MmCpn inh inconclusive
Cc1nn(-c2ccccc2)c2nc(C3CC3)cc(C(=O)Nc3ccc(F)cc3)c12	none (no result: AT treatment, CCT modulator, MmCpn inh)
CCOC(=O)C(=CNc1ccc(C)cc1C)C(=O)OCC	none
CCOC(=O)N1CCN(C(=O)c2oc3ccc(S(=O)(=O)N4CCOCC4)cc3c2C)CC1	none (no result: AT treatment)
Cc1cccc2c(N=O)c(O)[nH]c12	AT treatment 3.2µM
Cc1ccc(S(=O)(=O)c2ccc(Cl)cc2)cc1S(=O)(=O)N(C)CC(=O)O	none
CCOc1ccc(C(=O)NCc2nnnn2-c2ccc(C)c(C)c2)cc1OCC	none (no result: AT treatment, CCT modulator, MmCpn inh)
COc1ccc(C(=O)N(Cc2ccc(C(C)C)cc2)C2CCS(=O)(=O)C2)cc1 (stereo unspecified)	none (no result: AT treatment, CCT modulator, MmCpn inh)
Nc1ccc2nc(CN3CCOCC3)[nH]c2c1	CCT modulator -36
COc1ccc(NC(=O)Cn2nnnc2-c2ccccc2F)c(C)c1	none (no result: AT treatment, CCT modulator, MmCpn inh)
COc1cc(C#Cc2c(-c3cncn3C)n(C)c3ccc(-c4ccc(OC)nc4)cc23)cc(OC)c1	AT treatment 32µM (no result: Anesthetic bind)
C[C@@H](NC(=O)OC(C)(C)C)C(=O)NCC1CCC(C(=O)N[C@@H](Cc2ccccc2)C(=O)O)CC1 (stereo partly specified)	none
COc1ccc(-c2noc(CSCC(=O)Nc3cc(OC)c(OC)c(OC)c3)n2)cc1OC	none (no result: AT treatment, CCT modulator, MmCpn inh)
CCc1ccc(C(c2ccccc2)c2c[nH]c3ccc(C)cc23)s1 (stereo unspecified)	none (no result: AT treatment, CCT modulator, MmCpn inh)
O=C(NC1CC(=O)N(c2ccc(F)cc2)C1)c1ccc(S(=O)(=O)N2CCCCC2)cc1 (stereo unspecified)	none (no result: AT treatment, CCT modulator, MmCpn inh)
CCOc1ccc(C(=O)CCC(=O)N2CCN(S(=O)(=O)c3cccc(F)c3)CC2)cc1	CCT modulator -49 (no result: Anesthetic bind)
